# Several values for one entry are separate records, joined by “and”; a condition that tells them apart may be missing. Equal entries are not always repeated.
# Target: Hexose transporter 1 (Plasmodium falciparum) (UniProt O97467)
# Assay: ST_JUDE_LEISH: Cytotoxicity at 2uM final concentration against transgenic Leishmania Mexicana promastigotes LmPfHT that are glucose transport deficient and complemented with the Plasmodium falciparum hexose transporter. Activity is measured by DNA content using SYBR green in vitro
# Type: functional
row,SMILES,inhibition
1,Cc1cc(N2CC=CCC2)nc(NC(=N)Nc2ccc(Cl)cc2)n1,7.74%
2,O=C(/C=C/c1ccc(Cl)c(Cl)c1)NCCCCCN1CCCN(C(=O)Nc2ccc(Cl)cc2)CC1,-0.48%
3,Cc1cc(NCCC(=O)Nc2ccccc2)nc(NCc2ccccc2C)n1,10.5%
4,CN(C)c1ccc(-c2nc3cc(N)ccc3[nH]2)cc1,3.58%
5,N#Cc1ccc2c(c1)CCN(CCC1CCC(NC(=O)/C=C/c3cccc4ccccc34)CC1)CC2 (stereo not given),9.02%
6,CCCCCCCCNCc1c(O)ccc2ccccc12,3.25%
7,Cc1nnsc1C(=O)Nc1cccc(-c2ccc(-c3nc4cc(F)ccc4[nH]3)cc2)c1,3.3%
8,COC(=O)c1cccc(C#CCCOCCCCCCNC[C@H](O)c2cc(Cl)c(N)c(Cl)c2)c1,0.28%
9,CS(=O)(=O)Nc1cccc(-c2cnc3[nH]cc(-c4ccc(C(=O)O)cc4)c3c2)c1,0.36%
10,c1cc(Nc2nccc(-c3cnn4ncccc34)n2)cc(-c2cnco2)c1,45.8%
11,COc1ccc(CNCc2cccc(-c3csc(-c4nc5ccccc5[nH]4)c3)c2)cc1,-1.34%
12,OC(COCc1ccc(-c2ccccc2)cc1)CN1CCCCC1 (stereo not given),1.99%
13,CCCNC(=O)c1cncc(-c2ccc(CNCCCc3ccccc3)cc2)c1,1.6%
14,O=C(/C=C/c1ccc(Cl)c(Cl)c1)NCCCCCN1CCC(c2c[nH]c3ccccc23)C(O)C1 (stereo not given),0.8% and 4.3%
15,COc1ccc(S(=O)(=O)NCCCC2CCN(CCCCCNC(=O)C=Cc3ccc(Cl)c(Cl)c3)CC2)cc1,0.8%
16,CNCc1ccc(-c2ccc3ccnc(N)c3c2)cc1,5.56%
17,O=C(Nc1ccc(OC2CCN(Cc3ccc(F)cc3)C2)cc1)c1ccco1 (stereo not given),2.86%
18,COc1ccc2nccc([C@@H](O)CN3CCC(NC(=O)c4cc5c(F)cc(F)cc5[nH]4)CC3)c2c1,20.8%
19,CN(C)CCN(C)Cc1ccc(-c2ccc3c(Nc4ccc(Oc5ccccc5)cc4)ccnc3c2)o1,2.26%
20,c1cncc(-c2cccc(CNc3nccc(Nc4ccc(OCCN5CCOCC5)cc4)n3)c2)c1,1%

row,SMILES,inhibition
1,O=C(N[C@@H](Cc1ccccc1)C(=O)NCCN1CCCCC1)c1ccc(O)c(-c2cccc(C(F)(F)F)c2)c1,1.38%
2,COc1ccc(C2=[N+]([O-])c3ccccc3C2=O)cc1,0.24%
3,COc1ccc(CNCc2ccccc2)cc1-c1ccc(S(=O)(=O)NCCN2CCCC2)c(F)c1,13%
4,CCOc1ccc2c(=NN=Cc3c4ccccc4cc4ccccc34)cc(C)[nH]c2c1,1.13%
5,O=[N+]([O-])c1cccc(CNCC2CCN(CC3CCCCC3)CC2)c1,3.2%
6,O=C(C=Cc1ccc(-c2nc3ccccc3[nH]2)cc1)NC1CCN(Cc2ccccc2)CC1,1.99%
7,Cc1nnsc1C(=O)Nc1ccc(-c2ccc(-c3nc4cccc(C)c4[nH]3)s2)cc1,2.76%
8,COc1ccc(C2CC(=O)C3=C(C2)NC(C)=C(C(=O)OC(C)C)C3c2ccccc2F)cc1OC (stereo not given),2.16%
9,O=C(/C=C/c1cccc(Br)c1)NCCCCCN1CCC(c2c[nH]c3ccccc23)CC1,2.1%
10,COc1cccc(CN2CCCN(Cc3cccc(NC(=O)c4ccc(Cl)c(Cl)c4)c3)CC2)c1,-0.94%
11,CC1CCCCN1S(=O)(=O)c1ccc(NC(=O)c2cc(-c3ccccc3O)n[nH]2)cc1 (stereo not given),1.81%
12,CN1CCN(c2ccnc3ccc(NC(=O)Nc4c(Cl)cccc4Cl)cc23)CC1,-2.3%
13,COc1ccc2nccc(CCN3CC(O)C(CNCc4ccc5c(n4)NC(=O)CS5)C3)c2n1 (stereo not given),3.49%
14,Cc1cc(I)ccc1Nc1nc2nonc2nc1Nc1ccc(I)cc1C,9.02%
15,Cc1cccc2nc(-c3cccc(-c4cccc(CNCCCN5CCCC5=O)c4)c3)[nH]c12,-0.59%
16,Oc1ccc(-c2ccccc2)cc1CN1CCCCCC1,2.49%
17,N=C(NCCCc1ccccc1)c1cccc(C(=N)NCCCc2ccccc2)n1,-1.1%
18,O=C1C(=Cc2cc(Cc3ccccc3)ccc2O)SC(=S)N1Cc1ccccc1,7.14%
19,Cc1nc(-c2cccc(Nc3nccc(NCC(O)c4ccccc4)n3)c2)cs1 (stereo not given),0.76%
20,Nc1c(I)cc(C(=O)Nc2ccc3nc4c(c(N)c3c2)CCCC4)cc1I,1.16%

# Target: Glucose transporter (Leishmania mexicana) (UniProt O61059)
# Assay: ST_JUDE_LEISH: Cytotoxicity at 2uM final concentration against transgenic Leishmania Mexicana promastigotes LmGT2 that are glucose transport deficient and complemented with the L. Mexicana glucose transporter 2. Activity is measured by DNA content using SYBR green in vitro
# Type: functional
row,SMILES,inhibition
1,Cc1cc(N2CC=CCC2)nc(NC(=N)Nc2ccc(Cl)cc2)n1,6.89%
2,O=C(/C=C/c1ccc(Cl)c(Cl)c1)NCCCCCN1CCCN(C(=O)Nc2ccc(Cl)cc2)CC1,0.01%
3,Cc1cc(NCCC(=O)Nc2ccccc2)nc(NCc2ccccc2C)n1,7.37%
4,CN(C)c1ccc(-c2nc3cc(N)ccc3[nH]2)cc1,0.22%
5,N#Cc1ccc2c(c1)CCN(CCC1CCC(NC(=O)/C=C/c3cccc4ccccc34)CC1)CC2 (stereo not given),2.63%
6,CCCCCCCCNCc1c(O)ccc2ccccc12,5.48%
7,Cc1nnsc1C(=O)Nc1cccc(-c2ccc(-c3nc4cc(F)ccc4[nH]3)cc2)c1,4.66%
8,COC(=O)c1cccc(C#CCCOCCCCCCNC[C@H](O)c2cc(Cl)c(N)c(Cl)c2)c1,1.01%
9,CS(=O)(=O)Nc1cccc(-c2cnc3[nH]cc(-c4ccc(C(=O)O)cc4)c3c2)c1,3.74%
10,c1cc(Nc2nccc(-c3cnn4ncccc34)n2)cc(-c2cnco2)c1,63.1%
11,COc1ccc(CNCc2cccc(-c3csc(-c4nc5ccccc5[nH]4)c3)c2)cc1,2.49%
12,OC(COCc1ccc(-c2ccccc2)cc1)CN1CCCCC1 (stereo not given),3.58%
13,CCCNC(=O)c1cncc(-c2ccc(CNCCCc3ccccc3)cc2)c1,0.59%
14,O=C(/C=C/c1ccc(Cl)c(Cl)c1)NCCCCCN1CCC(c2c[nH]c3ccccc23)C(O)C1 (stereo not given),2.14% and 3.3%
15,COc1ccc(S(=O)(=O)NCCCC2CCN(CCCCCNC(=O)C=Cc3ccc(Cl)c(Cl)c3)CC2)cc1,3.65%
16,CNCc1ccc(-c2ccc3ccnc(N)c3c2)cc1,3.23%
17,O=C(Nc1ccc(OC2CCN(Cc3ccc(F)cc3)C2)cc1)c1ccco1 (stereo not given),3.15%
18,COc1ccc2nccc([C@@H](O)CN3CCC(NC(=O)c4cc5c(F)cc(F)cc5[nH]4)CC3)c2c1,8.41%
19,CN(C)CCN(C)Cc1ccc(-c2ccc3c(Nc4ccc(Oc5ccccc5)cc4)ccnc3c2)o1,2.63%
20,c1cncc(-c2cccc(CNc3nccc(Nc4ccc(OCCN5CCOCC5)cc4)n3)c2)c1,0.07%

row,SMILES,inhibition
1,O=C(N[C@@H](Cc1ccccc1)C(=O)NCCN1CCCCC1)c1ccc(O)c(-c2cccc(C(F)(F)F)c2)c1,2.46%
2,COc1ccc(C2=[N+]([O-])c3ccccc3C2=O)cc1,-0.74%
3,COc1ccc(CNCc2ccccc2)cc1-c1ccc(S(=O)(=O)NCCN2CCCC2)c(F)c1,10.7%
4,CCOc1ccc2c(=NN=Cc3c4ccccc4cc4ccccc34)cc(C)[nH]c2c1,3.35%
5,O=[N+]([O-])c1cccc(CNCC2CCN(CC3CCCCC3)CC2)c1,2.98%
6,O=C(C=Cc1ccc(-c2nc3ccccc3[nH]2)cc1)NC1CCN(Cc2ccccc2)CC1,5.3%
7,Cc1nnsc1C(=O)Nc1ccc(-c2ccc(-c3nc4cccc(C)c4[nH]3)s2)cc1,2.44%
8,COc1ccc(C2CC(=O)C3=C(C2)NC(C)=C(C(=O)OC(C)C)C3c2ccccc2F)cc1OC (stereo not given),1.65%
9,O=C(/C=C/c1cccc(Br)c1)NCCCCCN1CCC(c2c[nH]c3ccccc23)CC1,5.42%
10,COc1cccc(CN2CCCN(Cc3cccc(NC(=O)c4ccc(Cl)c(Cl)c4)c3)CC2)c1,2.19%
11,CC1CCCCN1S(=O)(=O)c1ccc(NC(=O)c2cc(-c3ccccc3O)n[nH]2)cc1 (stereo not given),-1.06%
12,CN1CCN(c2ccnc3ccc(NC(=O)Nc4c(Cl)cccc4Cl)cc23)CC1,-1.19%
13,COc1ccc2nccc(CCN3CC(O)C(CNCc4ccc5c(n4)NC(=O)CS5)C3)c2n1 (stereo not given),4.07%
14,Cc1cc(I)ccc1Nc1nc2nonc2nc1Nc1ccc(I)cc1C,9.11%
15,Cc1cccc2nc(-c3cccc(-c4cccc(CNCCCN5CCCC5=O)c4)c3)[nH]c12,-1.17%
16,Oc1ccc(-c2ccccc2)cc1CN1CCCCCC1,1%
17,N=C(NCCCc1ccccc1)c1cccc(C(=N)NCCCc2ccccc2)n1,-0.17%
18,O=C1C(=Cc2cc(Cc3ccccc3)ccc2O)SC(=S)N1Cc1ccccc1,8.43%
19,Cc1nc(-c2cccc(Nc3nccc(NCC(O)c4ccccc4)n3)c2)cs1 (stereo not given),2.14%
20,Nc1c(I)cc(C(=O)Nc2ccc3nc4c(c(N)c3c2)CCCC4)cc1I,1.17%

# Source: ChEMBL document CHEMBL3433997, “St. Jude Leishmania screening dataset” (2016)
